# The list is not random: actives were taken first. Their share in the collection is about 12%.
# JMJD2A Tudor: blocks the human JMJD2A Tudor domain; O75164; AlphaScreen JMJD2A-Tudor / H3K4me3 peptide binding; Potency, µM (top dose mostly 114 µM), for inactives: at the highest dose activity change, negative = inhibition, usual class: inhibitors; hit rate 4.4% among 390,000; further: potency means the concentration at half of the fitted maximal effect; on the % scale 0 is the no-effect control and ±100 the full control effect; nearly all actives have a fitted effect of over 50% in size
# G9a inh: inhibitors of human histone lysine methyltransferase G9a. Q96KQ7. G9a H3K9 monomethylation, AlphaScreen, 2 h. Potency, µM (series often up to 102 µM), for inactives: at the top dose activity, negative = inhibition, usual class: inhibitors. hit rate 8.8% among 350,000; further: potency means the concentration at half of the fitted maximal effect; on the % scale 0 is the no-effect control and ±100 the full control effect; nearly all actives have a fitted effect of over 75% in size
#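 AlphaScreen detection with an anti-monomethyl H3K9 antibody quantified product after a 2 h room-temperature reaction containing 500 nM biotinylated H3K9 peptide, 20 µM SAM and 20 nM enzyme, which had been preincubated 15 min with compound.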
# PI5P4Ka inh: PI5P4K alpha (human) kinase inhibition; hit rate 1.2% among 330,000; max response, %; P48426; PI5P4Kalpha enzyme, ADP-Glo luminescence, 60 min; stronger effect = lower value; active means max response of -50% or lower; inconclusive means between -30% and -50%; inactive means -30% or higher; further: value at the top dose of about 77 µM; on the % scale 0 is the no-effect control and ±100 the full control effect
#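 ADP-Glo luminescence end-point after a 60 min room-temperature kinase reaction. PI5P4Kalpha and substrate in HEPES pH 7.4 buffer with EGTA, 0.1% CHAPS and 5% DMSO; ATP at 5 microM final.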
# BAZ2B block: inhibitors of human BAZ2B bromodomain; AID 504333; Q9UIF8; hit rate 4.4% among 360,000; Potency, µM (top dose mostly 114 µM), for the others: at the highest dose activity change, negative = inhibition, actives largely listed as inhibitors; AlphaScreen BAZ2B-H3K14Ac peptide displacement; further: potency means the concentration at half of the fitted maximal effect; on the % scale 0 is the no-effect control and ±100 the full control effect; nearly all actives have a fitted effect of over 60% in size
#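 BAZ2B 50 nM plus b-H3(5-23)K14Ac 50 nM, PBS pH 7.4/0.01% Tween-20, 30 min RT; compound added (max 110 uM), 30 min RT; streptavidin donor/Ni-chelate acceptor beads 10 ug/mL final, 20 min dark; AlphaScreen read.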
# HP1b chromo inh: HP1-beta chromodomain-methylated histone interaction inhibition; Potency, µM (highest dose often 114 µM), inactives show at the highest dose activity change, negative = inhibition, most hits filed as inhibitors; AID 540317; hit rate 0.56% among 390,000; AlphaScreen HP1-beta / biotin-H3K9me3 peptide binding; further: potency means the concentration at half of the fitted maximal effect; nearly all actives have a fitted effect of over 70% in size
#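 HP1-beta protein (50 nM final) preincubated 30 min at room temperature with biotinylated H3(1-18)K9me3 peptide (50 nM) in PBS pH 7.4, 0.01% Tween-20, then compound added for 30 min. AlphaScreen streptavidin donor/nickel chelate acceptor beads (10 ug/mL final), 30 min dark, luminescence read.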
# PLK1 PBD block: inhibitors of human PLK1 polo-box domain binding | P53350 | Plk1 PBD binding of FITC phosphopeptide, fluorescence polarization | Potency, µM, inactives show max response, negative = inhibition, actives largely listed as inhibitors | hit rate 2.8% among 360,000 | AID 720504; further: potency means the concentration at half of the fitted maximal effect; series mostly up to about 57 µM; on the % scale 0 is the no-effect control and ±100 the full control effect; nearly all actives have a fitted effect of over 65% in size
# TbPYK confirm: confirmation of Trypanosoma brucei pyruvate kinase inhibitors | shares compounds with PLK1 PBD block | recombinant TbPYK, Kinase-Glo ATP luminescence | Potency, µM (doses to about 76.9 µM), inactives show top-dose activity change, negative = inhibition, usual class: inhibitors | hit rate 67% among 890 | AID 720569; further: potency means the concentration at half of the fitted maximal effect; on the % scale 0 is the no-effect control and ±100 the full control effect; nearly all actives have a fitted effect of over 70% in size
# TbPYK ADP-Glo: TbPYK inhibition, orthogonal confirmation; recombinant TbPYK, ADP-Glo luminescence, 60 min; Potency, µM (top dose mostly 76.9 µM), for inactives: at the highest dose activity change, negative = inhibition, most hits filed as inhibitors; hit rate 62% among 890; shares compounds with PLK1 PBD block; further: potency means the concentration at half of the fitted maximal effect; on the % scale 0 is the no-effect control and ±100 the full control effect; nearly all actives have a fitted effect of over 75% in size
# An asterisk follows results filed as active; u = inconclusive; x = no result shown; [ ] = another dose, or the depositor's remark. Unless noted, the call rests on the fitted dose curve; in most records, active means well fitted curve in the direction sought with a large enough effect; inconclusive means small, poorly fitted or top-dose-only effect, or another doubt; inactive means no such curve, though single readings can be large; an effect the other way counts as inactive or inconclusive.
SMILES,JMJD2A Tudor,G9a inh,PI5P4Ka inh,BAZ2B block,HP1b chromo inh,PLK1 PBD block,TbPYK confirm,TbPYK ADP-Glo
Cc1cccc(N2C(=O)NC(=O)/C(=C/c3cc4c(cc3[N+](=O)[O-])OCO4)C2=O)c1,79µM*,8.9µM*,u,-28%,u,5.3µM*,20µM*,u
CC(C)Oc1ccc(C2C(C#N)=C(N)Oc3c2c(=O)oc2ccccc32)cc1 (stereo unspecified),-10%[57.1 µM],24%[59 µM],0,14%,16%,-5%,x,x
O=[N+]([O-])c1cccc(C2N3CCCN23)c1 (stereo unspecified),0%,-1%,1,-20%,63%,-5%,x,x
CN1CCC23CCCC[C@H]2C1Cc1ccc(O)cc13 (stereo partly specified),x,24%[12.7 µM],x,x,x,x,x,x
C=CCC1C(=O)NC(=S)NC1=O,89µM*,8.9µM*,-63*,6%,-19%,30µM*,0.56µM*,1.8µM*
CNS(=O)(=O)c1ccc(-c2ccc(C=C3C(=O)NC(=O)NC3=O)o2)cc1,-25%,8.9µM*,-20,u,72%,2.1µM*,2.8µM*,10µM*
O=C1NC(=O)N(c2ccc(F)cc2)C(=O)/C1=C/c1ccsc1,-11%,14µM*,u,-13%,54%,6.7µM*,u,-29%
CC1CCN(c2ccccc2NC(=O)c2cc3ccccc3o2)CC1,29%,103%,24,7%,86%,-9%,x,x
CC(C)C[C@@H]1COc2cccc(N3CCN(C)CC3)c2S(=O)(=O)N1,x,x,3,x,x,-4%,x,x
CSCCC(c1nnnn1C(C)(C)C)N1CCC2(CC1)C(=O)NCN2c1ccccc1 (stereo unspecified),x,x,13,x,x,4%,x,x
O=C1NC(=O)C(=Cc2csc3ccccc23)C(=O)N1,-11%,8.9µM*,-73*,u,8%,2.1µM*,16µM*,32µM*
COc1ccc(CN2C(=O)NC(=O)/C(=C/c3ccc(OC)c(OC)c3OC)C2=O)cc1,9%,x,-17,-16%,16%,8.4µM*,28µM*,u
CCC(Sc1ccccc1)C(=O)OC1CC2CCC(C1)N2C (stereo unspecified),x,-1%[59 µM],x,x,x,x,x,x
C[C@]12CCC3C(CC[C@H]4C[C@H](O)CC[C@]34C)C1C[C@@H](O)[C@H]2O (stereo partly specified),-5%,x,0,x,6%,-11%,x,x
C[C@]12CCC3C(C=CC4=CC(=O)CC[C@]43C)C1CC[C@]2(O)CCC(=O)O (stereo partly specified),x,6%[2.33 µM],x,x,x,x,x,x
Cc1ccc(N2C(=O)NC(=O)/C(=C/c3ccoc3)C2=O)cc1,10µM*,x,-83*,7.9µM*,10µM*,2.7µM*,u,-29%
CN(C)c1ccc(N=Cc2c(O)n(CCC3=CCCCC3)c(=O)[nH]c2=O)cc1,-24%,-11%,x,-2%,9%,3%,x,x
COc1ccc(CN2C(=O)NC(=O)/C(=C/c3cc(OC)c(OC)c(OC)c3)C2=O)cc1,-11%,45µM*,-51*,-13%,4%,12µM*,u,-28%
O=c1c2ccccc2nc(/C=C\c2ccccc2F)n1-c1ccc(O)cc1,-15%,10%[59 µM],x,-6%,18%,x,x,x
c1ccc(N2CC3(CCNCC3)C2)nc1,x,-8%[12.7 µM],x,x,x,x,x,x
O=c1[nH]c(O)c(/C=C2\C=NN=C2c2ccccc2)c(=O)[nH]1,-14%,50µM*,x,8%,20%,3.5µM*,11µM*,32µM*
Cc1cc(C)n2nc(SC(C)C(=O)N3CCC4(CC3)OCCO4)nc2n1 (stereo unspecified),-22%,1%[59 µM],x,-1%,20%,-1%,6%,-2%
O=C1NC(=O)N(c2ccccc2)C(=O)/C1=C\c1ccc([N+](=O)[O-])s1,22µM*,8.9µM*,-74*,35µM*,16µM*,5.3µM*,7.9µM*,13µM*
c1csc(C2(N3CCCCC3)CCCCC2)c1,x,0%[12.7 µM],x,x,x,x,x,x
O=C1NC(=O)N(c2ccccc2)C(=O)/C1=C\C=C\c1ccccc1,-8%,x,u,-5%,u,1.2µM*,13µM*,u
O=C(COc1cccc(Cl)c1)N1CCN(CCc2ccncc2)CC1,-13%,4%[59 µM],x,-5%,28%,x,x,x
COc1cc2c3cc1Oc1c(OC)c(OC)cc4c1[C@H](Cc1ccc(cc1)Oc1cc(ccc1O)C[C@H]3N(C)CC2)N(C)CC4,u,x,-3,x,-12%,-6%,x,x
O=C(Cc1ccccc1)N1CCN(Cc2c[nH]c3ccccc23)CC1,-11%,-12%,x,1%,34%,-5%,x,x
CCOC(=O)NC(O)C(Cl)(Cl)Cl (stereo unspecified),x,-1%[12.7 µM],x,x,x,x,x,x

# Screening data from PubChem.
